Test results taken from the supplement of paper PMC6992640.
± gives the standard deviation of the averaged measurements.

Assays:
Test in all cases: cell viability (% of vehicle); higher = less cytotoxic
Settings in all cases: 10 µM; 72 h
HCI01 = test system: HCI01 (cells of a triple-negative basal-like breast cancer xenograft)
HCI03 = test system: HCI03 (cells of an ER-positive luminal breast cancer xenograft)
HCI09 = test system: HCI09 (cells of a triple-negative luminal androgen receptor type breast cancer xenograft)
HCI11 = test system: HCI11 (cells of an ER-positive luminal breast cancer xenograft)
HCI13 = test system: HCI13 (cells of an ER-positive luminal breast cancer xenograft)
HCI16 = test system: HCI16 (cells of a triple-negative basal-like breast cancer xenograft)
UCD52 = test system: UCD52 (cells of a triple-negative basal-like breast cancer xenograft)
WHIM2 = test system: WHIM2 (cells of a triple-negative basal-like breast cancer xenograft)
WHIM30 = test system: WHIM30 (cells of a triple-negative basal-like breast cancer xenograft)
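Note: PDX cells carrying CMV promoter-driven luciferase, viability read as total photon flux per second by IVIS imaging following D-luciferin, vehicle control 0.1% DMSO.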

SMILES	cell viability (HCI01)	cell viability (HCI03)	cell viability (HCI09)	cell viability (HCI11)	cell viability (HCI13)	cell viability (HCI16)	cell viability (UCD52)	cell viability (WHIM2)	cell viability (WHIM30)
COS(=O)(=O)[O-].C[N+]1(C)CCC(=C(c2ccccc2)c2ccccc2)CC1 [Diphemanil Methylsulfate]	101 ± 3	121	97.8 ± 12	109	119 ± 5.8	84.7	94.5 ± 13	96.7 ± 19	161.9 ± 0.26
Nc1ccc(O)c(C(=O)O)c1 [Mesalamine]	110 ± 2.2	125	116 ± 8.1	103	130 ± 15	125	105 ± 2.3	92 ± 2.1	155 ± 27
CN(C)c1cc(NC(=O)CNC(C)(C)C)c(O)c2c1CC1CC3C(N(C)C)C(=O)C(C(N)=O)=C(O)C3(O)C(=O)C1=C2O (stereo unspecified) [Tigecycline]	80 ± 10	121	95.8 ± 8.5	81.9	129 ± 23	120	96.7 ± 21	102 ± 22	129 ± 8.6
CC(CCC(=O)O)C1CCC2C3C(O)CC4CC(O)CCC4(C)C3CCC12C (stereo unspecified) [Ursodiol]	90.9 ± 70	150	100.8 ± 0.88	95.2	126 ± 9.4	124	89.82 ± 0.32	111 ± 9.3	155 ± 12
O=C(CS(=O)Cc1ccco1)NCC=CCOc1cc(CN2CCCCC2)ccn1 (stereo unspecified) [Lafutidine]	137 ± 32	136	107 ± 3.1	108	190 ± 46	119	89.1 ± 3.8	88.6 ± 19	114 ± 2
O=C1CCCC(=O)C1C(=O)c1ccc(C(F)(F)F)cc1[N+](=O)[O-] [Nitisinone]	105 ± 31	110	93.2 ± 5.5	87.8	109 ± 25	137	103 ± 10	79.6 ± 4.9	149 ± 19
CC(CCc1ccccc1)NCC(O)c1ccc(O)c(C(N)=O)c1.Cl (stereo unspecified) [Labetalol HCl]	101 ± 12	106	95.8 ± 9.3	104	105 ± 7.3	112	85.7 ± 7	110 ± 15	111 ± 13
COc1cc2c(cc1OC)CC(=O)N(CCCN(C)CC1Cc3cc(OC)c(OC)cc31)CC2.Cl (stereo unspecified) [Ivabradine HCl]	105 ± 7.9	121	100 ± 19	114	99.3 ± 3.9	97.9	85.7 ± 11	93.2 ± 17	123 ± 5.3
CCN1CCCC1CNC(=O)c1cc(S(=O)(=O)CC)c(N)cc1OC (stereo unspecified) [Amisulpride]	189 ± 32	126	108 ± 14	100	82.7 ± 0.84	159	116 ± 15	122 ± 4	139 ± 2.1
Nc1ccc(C(=O)NCC(=O)[O-])cc1.[Na+] [Sodium 4-amiropparaty Hyalrate]	107.1 ± 0.65	109	122 ± 35	110	112 ± 12	107	91.5 ± 8.8	95.4 ± 6	171 ± 21
CCCCCCCCCCCC(CC1OC(=O)C1CCCCCC)OC(=O)C(CC(C)C)NC=O (stereo unspecified) [Orlistat]	126.7 ± 0.42	122	123 ± 42	110	97.6 ± 13	81.3	76.1 ± 1	79.1 ± 21	123 ± 6.8
CC(C(=O)O)c1ccc2c(c1)Cc1cccnc1O2 (stereo unspecified) [Pranoprofen]	113 ± 13	128	93.6 ± 16	78.6	123 ± 16	125	98.8 ± 19	110 ± 3.3	111 ± 22
Cc1ccc(-n2nc(C(C)(C)C)cc2NC(=O)Nc2ccc(OCCN3CCOCC3)c3ccccc23)cc1 [BIRB 796 (Doramapimod)]	138 ± 41	89.6	93.5 ± 19	71.1	48.5 ± 3.4	87.4	62.1 ± 7	89.8 ± 8	103 ± 18
O=C1Nc2ccc(Cl)cc2C(C#CC2CC2)(C(F)(F)F)O1 (stereo unspecified) [Efavirenz]	114 ± 16	85.9	68.9 ± 7.4	99.8	82.9 ± 7.3	108	69.5 ± 1.9	69.6 ± 46	82.3 ± 17
COC(=O)C1C2CC3c4[nH]c5cc(OC)ccc5c4CCN3CC2CC(OC(=O)c2cc(OC)c(OC)c(OC)c2)C1OC (stereo unspecified) [Reserpine]	123 ± 29	112	92.8 ± 4.8	89	129 ± 10	132	105 ± 1.3	88.36 ± 0.5	109 ± 7.1
CC(c1cc2ccccc2s1)N(O)C(N)=O (stereo unspecified) [Zileuton]	101 ± 13	136	105 ± 10	101	134 ± 24	128	112 ± 4	112 ± 21	134 ± 13
Cl.NC(CO)C(=O)NNCc1ccc(O)c(O)c1O (stereo unspecified) [Benserazide HCl]	95.9 ± 1.5	69.1	83.6 ± 6.1	44.9	79.2 ± 11	77.2	69.6 ± 8.5	96.3 ± 3.2	103 ± 4.4
Cc1nnc(SCC2=C(C(=O)[O-])N3C(=O)[C@@H](NC(=O)Cn4cnnn4)[C@H]3SC2)s1.[Na+] [Cefazolin (sodium salt)]	115 ± 6.6	131	97.4 ± 9.4	85.9	125 ± 18	126	119 ± 12	104 ± 6	129 ± 8.7
CC(C)(C)c1cc(C(C)(C)C)c(NC(=O)c2c[nH]c3ccccc3c2=O)cc1O [Ivacaftor (VX-770)]	41.4 ± 24	83.8	18.7 ± 3.1	139	29.5 ± 4.1	121	97.2 ± 20	34.4 ± 0.58	200 ± 19
CCOC(=O)c1ccc(OC(=O)CCCCCN=C(N)N)cc1.CS(=O)(=O)O [Gabexate mesylate]	170 ± 9.1	122	98 ± 3.2	147	96.8 ± 1.2	159	142 ± 6.2	111 ± 10	180 ± 27

SMILES	cell viability (HCI01)	cell viability (HCI03)	cell viability (HCI09)	cell viability (HCI11)	cell viability (HCI13)	cell viability (HCI16)	cell viability (UCD52)	cell viability (WHIM2)	cell viability (WHIM30)
O=c1ccc2ccc(OCCCCN3CCN(c4cccc5sccc45)CC3)cc2[nH]1 [Brexpiprazole]	136 ± 21	106	85.7 ± 10	102	123 ± 5.6	162	78.3 ± 6.2	115 ± 9.1	112 ± 8.2
COc1cc(OC)c(C=CS(=O)(=O)Cc2ccc(OC)c(NCC(=O)[O-])c2)c(OC)c1.[Na+]	126.6 ± 0.39	111	112 ± 11	99.6	40.1 ± 4.7	115	117 ± 20	73.9 ± 14	112 ± 16
Cn1c(=O)c2c(ncn2CC(O)CO)n(C)c1=O (stereo unspecified) [Dyphylline]	98.4 ± 7.5	122	98 ± 15	114	117 ± 14	85.9	90.2 ± 3.7	104 ± 1.1	119 ± 24
NC(=O)c1cn(Cc2c(F)cccc2F)nn1 [Rufinamide]	93.3 ± 16	137	106 ± 14	99.1	103 ± 10	106	96.9 ± 3.1	93.3 ± 18	124 ± 1.8
c1coc(CNc2ncnc3nc[nH]c23)c1 [Kinetin]	109 ± 4.5	123	103 ± 12	100	120 ± 7.4	86.8	102 ± 20	93.7 ± 4	121 ± 4.5
CC1(C)SC2C(NC(=O)C(NC(=O)N3CCN(S(C)(=O)=O)C3=O)c3ccccc3)C(=O)N2C1C(=O)O.[Na] (stereo unspecified) [Mezlocillin Sodium]	143 ± 62	142	104 ± 10	102	89.7 ± 3.6	123	105 ± 1.2	107 ± 20	103 ± 9.4
NS(=O)(=O)c1cc(C(=O)O)c(NCc2ccco2)cc1Cl [Furosemide]	108 ± 7.4	126	98.4 ± 8.6	105	89.1 ± 17	94.5	83.56 ± 0.16	98.3 ± 1.4	78.9 ± 6.2
N.N.[Cl][Pt+2][Cl] [Cisplatin]	114 ± 0.99	124	64 ± 66	119	66.6 ± 27	117	99.9 ± 11	117 ± 18	133 ± 14
CCN(Cc1ccncc1)C(=O)C(CO)c1ccccc1 (stereo unspecified) [Tropicamide]	112 ± 15	136	106 ± 11	101	136 ± 23	110	74.6 ± 14	91.4 ± 14	98.61 ± 0.95
Cl.NC(N)=NC(=O)Cc1c(Cl)cccc1Cl [Guanfacine hydrochloride]	117 ± 15	97.6	82.1 ± 9.4	86.2	107 ± 6.5	94.4	93.2 ± 6	102 ± 9.9	132 ± 19
CC(Cc1ccc(O)c(O)c1)(NN)C(=O)O (stereo unspecified) [Carbidopa]	116 ± 20	122	121 ± 20	79.8	119 ± 14	149	124 ± 9.1	81.6 ± 11	126 ± 6.2
O=C1CCc2cc(OCCCCc3nnnn3C3CCCCC3)ccc2N1 [Cilostazol]	133 ± 7.6	125	78.2 ± 12	106	126 ± 24	93.7	80.8 ± 7.3	191 ± 27	125 ± 25
CS(=O)(=O)O.OC(CCN1CCCCC1)(c1ccccc1)c1ccccc1 [Pridinol Methanesulfonate]	113 ± 3.7	104	124 ± 47	119	92.6 ± 12	112	86.1 ± 6.1	164 ± 89	129 ± 10
N#CC1CC2CC2N1C(=O)C(N)C12CC3CC(CC(O)(C3)C1)C2 (stereo unspecified) [Saxagliptin]	95 ± 7.6	145	82.1 ± 5.7	89.2	85.7 ± 7	93.8	97.4 ± 5.6	123 ± 7.2	98 ± 2.8
CC(=O)C1CCC2C3CC=C4CC(O)CCC4(C)C3CCC12C (stereo unspecified) [Pregnenolone]	141 ± 20	126	76 ± 7	84.5	175 ± 44	111	75.4 ± 2.4	99 ± 3.8	116 ± 19
COc1ccc(-c2ccc3cc(C(=O)O)ccc3c2)cc1C12CC3CC(CC(C3)C1)C2 [Adapalene]	119 ± 6.1	81.4	92.2 ± 40	95.5	139 ± 23	82.7	179 ± 28	83.8 ± 12	114 ± 18
Cc1cccc(C)c1OCC(=O)NC(Cc1ccccc1)C(O)CC(Cc1ccccc1)NC(=O)C(C(C)C)N1CCCNC1=O (stereo unspecified) [Lopinavir]	83 ± 1.7	102	57.3 ± 20	88.4	93.7 ± 6.3	116	48 ± 4	73.6 ± 13	96.4 ± 16
COC(=O)N=NC=C1C=[N+]([O-])c2ccccc2N1O [Carbadox]	106 ± 3.1	116	97.8 ± 8.7	107	106 ± 28	98.8	72.3 ± 12	96.8 ± 9.7	114 ± 9.4
CCCCCN(C)CCC(O)(P(=O)([O-])O)P(=O)(O)O.O.[Na+] [Ibandronate sodium]	113 ± 30	93.2	107 ± 19	101	126 ± 20	138	115 ± 5.5	130 ± 14	128 ± 22
